The entries come from a sample that favours hits as a whole.
Methyltransferases – Primary Screen for Target Class Profiling of Small Molecule Inhibitors of Methyltransferases; purified enzyme, MTase-Glo SAH luminescence; hits give low values; calls only at 40 µM; actives 3.9% (n = 25,000); call rule not given here
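Each enzyme was assayed with SAM and its substrate. SAH formation detected by MTase-Glo luminescence; single-point 40 uM screen[…].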
MTase-Glo counter – Counterscreen for Target Class Profiling of Small Molecule Inhibitors of Methyltransferases; MTase-Glo coupled enzymes, SAH conversion luminescence, no MTase; actives 6% (n = 180); Potency, µM (doses to about 57.3 µM), inactives show top-dose activity change, negative = inhibition, hits mostly inhibitors; shares compounds with Methyltransferases; active = well fitted inhibition curve with a large enough effect; note: potency is the fitted concentration of half-maximal effect
An asterisk follows results filed as active; i = inactive; ? = inconclusive; + = active, no number; [ ] = dose if it differs, or a comment. % is set by controls: 0 for no effect and ±100 for the full control effect.

SMILES	Methyltransferases	others
Cn1cc(-c2cnc(Nc3ccc(F)c(Cl)c3)c3c2CCO3)cn1	i
Cn1ncc2c(N3CCN(S(N)(=O)=O)CC3)nc(C3CCCC3)nc21	+	MTase-Glo counter=?
COCCCNC(=O)c1cnc2n[nH]c(-c3ccccc3)c2n1	+	MTase-Glo counter=-3%[85.7 µM]
COc1cc2c(cc1OC)CN(C(=O)/C=C/c1c(-c3ccccc3)n(C)c3ncccc13)CC2	+
CCC(C)NC(=O)c1ccc2c(=O)n(CCC(C)C)c3nn(Cc4cccc(Cl)c4)c(=O)n3c2c1 (configuration not stated)	i
CC(C)NC(=O)c1ccccc1OCC1CCCN(Cc2cn(C)c3ccccc23)C1 (configuration not stated)	+	MTase-Glo counter=4%
COc1cc(Nc2nc3c(s2)CCCC3c2ccccc2)ccc1-n1cnc(C)c1 (configuration not stated)	i
Cc1ccc2c(c1)c1c3n2CCN(CC(O)CN2CCCCC2)C3CCC1 (configuration not stated)	i
Cc1cc(Cl)ccc1NC1CN(C(=O)OC(C)(C)C)C1	i
Cc1cc2c(cc3n2CC(C)(C(=O)NC2CCCCCCC2)N(Cc2cccs2)C3=O)o1 (configuration not stated)	i
CCCn1c(=O)c2ccc(C(=O)NC(C)CC)cc2n2c(=O)n(Cc3ccc(F)cc3Cl)nc12 (configuration not stated)	i
Cc1ccccc1CN1C(=O)c2ccc(-c3ccco3)n2CC1(C)C(=O)NC1CCC(C)CC1 (configuration not stated)	i
CC(C)S(=O)(=O)N(C)Cc1cccc(N2CCN(C(=O)c3c(Cl)cccc3Cl)CC2)c1F	i
c1ccc(CN2CCc3c(sc4ncnc(N5CCOCC5)c34)C2)cc1	+	MTase-Glo counter=-8%
CCNC(=O)N[C@H]1CC[C@]2(C)CCC([C@H](C)C(=O)N(C)CCC#N)[C@H](O)[C@H]2[C@@H]1C (some centres not stated)	i
CCOc1ccc(CNC(=O)CCn2ccc3cc(S(=O)(=O)N4CCCCC4)ccc32)cc1	i
Cc1cccc(N2C(=O)c3cc(C4CC4)nn3CC2(C)C(=O)NC2CCCCCC2)c1C (configuration not stated)	i
CCCn1c(=O)c2ccc(C(=O)NC(C)C)cc2n2c(SCC(=O)Nc3cccc(C)c3)nnc12	i
Clc1ccc(Cn2c(CN3CCCC3)nc3ccccc32)cc1	i
Cn1cc(-c2cnc(Nc3cccnc3)c3c2CCO3)cn1	i
COc1ccc(N2C(=O)c3ccc(-c4ccco4)n3CC2(C)C(=O)NCc2ccc(Cl)cc2)cc1 (configuration not stated)	i
CC(=O)O[C@H]1[C@H](OC(=O)C(C)C)[C@]2(C)OC3(CC[C@]2(C)[C@H]2CCC[C@]4(CO4)[C@]12C)COC(=O)C3 (some centres not stated)	i
COc1cc(NC(=O)O[C@@H]2CC[C@]3(C)C(CC[C@@H](O)[C@H]3CC(=O)N3CC[C@H](NC(C)=O)C3)[C@]2(C)CO)cc(OC)c1 (some centres not stated)	i
FC(F)(F)c1cccc(-c2nccn3c(C4CN(Cc5ccc6cn[nH]c6c5)C4)ncc23)c1	+	MTase-Glo counter=-6%
CC1CCN(CCCNC(=O)C2CCc3sc(C(=O)N4CCCC4)cc3C2)CC1 (configuration not stated)	+	MTase-Glo counter=-2%
SMILES	Methyltransferases	others
COc1ccc(CNc2cc3c(cn2)CN(C)CCN3)cc1OC	+	MTase-Glo counter=0%[85.7 µM]
O=C(NCC1CC1)C1CCc2ncc(-c3ccc(F)cc3)n2C1 (configuration not stated)	i
COc1ccc(Nc2nc3c(S(=O)(=O)c4ccccc4)nnn3c3ccccc23)c(OC)c1	i
O=C(Cn1nc2n(CCc3ccccc3)c(=O)c3ccccc3n2c1=O)Nc1ccc2c(c1)OCCO2	i
CC(C)OC(=O)C1=CN(C(=O)c2ccc(F)c(F)c2)CC(C)(C)c2c1[nH]c1ccccc21	i
CCC(C)NC(=O)c1ccc2c(=O)n(C)c3nn(CC(=O)c4cc(C)ccc4C)c(=O)n3c2c1 (configuration not stated)	i
O=C(Nc1ccccc1Cl)N1Cc2c(sc3c2CCCC3)-n2cccc2C1c1cccc(F)c1 (configuration not stated)	i
COc1cccc(CN2CCCC(c3nc(-c4cccnc4)no3)CCNC(=O)CC2)n1 (configuration not stated)	i
c1ccc(-c2nnn3c2nc(NCCc2c[nH]c4ccccc24)c2ccccc23)cc1	i
CCC(C)NC(=O)c1ccc2c(=O)n(C(C)C)c3nn(CC(=O)c4ccccc4)c(=O)n3c2c1 (configuration not stated)	i
OC[C@@H]1O[C@H](CNCc2cccc(Cl)c2)[C@H](N2CCN(c3ccccn3)CC2)[C@@H]1O	i
CC1(C(=O)NC2CCCCCC2)Cn2c(c(-n3cccc3)c3ccccc32)C(=O)N1Cc1cccnc1 (configuration not stated)	i
CCn1nnnc1NCc1ccc(C(C)C)cc1	i
O=C(COc1ccc(-c2nnc3n2CCCC3)cc1)N1CCN(c2ccc(F)cc2)CC1	i
O=S(=O)(NCCn1c(CCc2ccccc2)nc2ccccc21)c1ccc(C2CCCCC2)cc1	i
COc1ccc(-c2cc(C(=O)NCc3cccnc3)c3c(c2)N(C)CCO3)cc1OC	+	MTase-Glo counter=5%[85.7 µM]
COc1ccc(CCNC(=O)c2cc3n(n2)CC(C)(C(=O)NCc2ccc(F)cc2)N(C)C3=O)c(OC)c1 (configuration not stated)	i
COc1ccc(OC)c(CCNC(=O)CCc2nnc3n(CCc4ccccc4)c(=O)c4ccccc4n23)c1	i
O=C(CCCc1nnc2n3nc(-c4ccccc4)nc3c3ccccc3n12)NCCCN1CCOCC1	i
CCS(=O)(=O)N(Cc1cccnc1)c1cccc(-c2ccc(C#N)cc2)c1	i
O=C(Nc1ccc(S(=O)(=O)C(F)(F)F)cc1)C1=CCN(c2ncccc2C(F)(F)F)CC1	i
CCC(C)NC(=O)c1ccc2c(=O)n(Cc3ccccc3)c3nn(CC(=O)NC4CCCC4)c(=O)n3c2c1 (configuration not stated)	i
COC(=O)C1=COC(O[C@@H]2O[C@H](CO)[C@@H](O)[C@H](O)[C@H]2O)C2C(C)C(=O)CC12 (some centres not stated)	i
CNC(=O)[C@@H]1C[C@H](n2cc(CNS(=O)(=O)c3cc(C)ccc3F)nn2)CN1	i
C=CCNC(=O)C(NC(=O)c1ccc(OC)cc1)C1CCN(C(=O)CCc2ccccc2)CC1 (configuration not stated)	i
SMILES	Methyltransferases	others
CC1=C2C(=O)C=C(CO)C2[C@H]2OC(=O)[C@H](C)[C@@H]2[C@@H](OC(=O)Cc2ccc(O)cc2)C1 (some centres not stated)	i
CN1C(=O)c2cc(C(=O)Nc3ccccc3Cl)nn2CC1(C)C(=O)NC1CCCCC1 (configuration not stated)	i
Cc1noc(C)c1-c1cc2c(cc(C)n2CCN(C)C)c(Nc2ccncn2)n1	+	MTase-Glo counter=-3%[85.7 µM]
COc1ccccc1-c1[nH]nc2ncc(C(=O)NCC3CC3)nc12	+	MTase-Glo counter=1%[85.7 µM]
O=C(NCCCc1ccccc1)C1CN(C2CCCC2)C(=O)N1 (configuration not stated)	i
CCCOC(c1cc2nccc(C(=O)O)c2[nH]1)c1ccccc1Cl (configuration not stated)	i
CCc1cc2c(cc3n2CC(C)(C(=O)NC2CCCCCC2)N(c2cccc(Cl)c2C)C3=O)s1 (configuration not stated)	i

High-throughput results: PubChem, National Center for Advancing Translational Sciences (NCATS)
